Assay [1] can be described thus: qHTS for Inhibitors of the Functional Ribonucleoprotein Complex (vRNP) of Lassa (LASV) Arenavirus: LASV Primary Screen - GLuc reporter signal (AID 1347082; calls by dose curve; tested in HEK293 reporter line; note: nearly all actives have a fitted effect of over 60% in size). The conditions noted are these: LASV minigenome vRNP, Gaussia luciferase reporter; series mostly up to 57.5 µM. (In general: In qHTS, concentration-response curves come from the screen itself.)
A short description of assay [2]: qHTS for Inhibitors of the Functional Ribonucleoprotein Complex (vRNP) of Lassa (LASV) Arenavirus: Viability assay - alamar blue signal for LASV Primary Screen (AID 1347083; calls by dose curve; tested in HEK293 reporter line; note: nearly all actives have a fitted effect of over 80% in size). The conditions noted are these: cell viability, alamar blue fluorescence (LASV minigenome counter-screen); series mostly up to 57.5 µM.
Assay [3] is described as follows: qHTS for Inhibitors of the Functional Ribonucleoprotein Complex (vRNP) of Lymphocytic Choriomeningitis Arenaviruses (LCMV): Viability assay - alamar blue signal for LCMV Primary Screen (AID 1347085; calls by dose curve; tested in HEK293 reporter line; note: nearly all actives have a fitted effect of over 80% in size). The conditions noted are these: alamar blue viability counter-screen, LCMV vRNP screen cells; series mostly up to 57.5 µM.
The target in assay [4] is Nucleoprotein (Lymphocytic choriomeningitis virus (strain Armstrong)) (UniProt P09992). Description: qHTS for Inhibitors of the Functional Ribonucleoprotein Complex (vRNP) of Lymphocytic Choriomeningitis Arenaviruses (LCMV): LCMV Primary Screen - GLuc reporter signal (AID 1347086). Note: nearly all actives have a fitted effect of over 70% in size. The conditions noted are these: LCMV minigenome vRNP cell assay, Gaussia luciferase reporter; series mostly up to 57.5 µM.

Inconclusive results are not listed. A number with no mark means an inactive call. The source made the active and inactive calls. Unless noted, calls come from the whole dose curve.
Potency is the fitted concentration of half-maximal effect.

Chain of Nucleoprotein (Lymphocytic choriomeningitis virus (strain Armstrong)) (P09992 whole entry, looked up): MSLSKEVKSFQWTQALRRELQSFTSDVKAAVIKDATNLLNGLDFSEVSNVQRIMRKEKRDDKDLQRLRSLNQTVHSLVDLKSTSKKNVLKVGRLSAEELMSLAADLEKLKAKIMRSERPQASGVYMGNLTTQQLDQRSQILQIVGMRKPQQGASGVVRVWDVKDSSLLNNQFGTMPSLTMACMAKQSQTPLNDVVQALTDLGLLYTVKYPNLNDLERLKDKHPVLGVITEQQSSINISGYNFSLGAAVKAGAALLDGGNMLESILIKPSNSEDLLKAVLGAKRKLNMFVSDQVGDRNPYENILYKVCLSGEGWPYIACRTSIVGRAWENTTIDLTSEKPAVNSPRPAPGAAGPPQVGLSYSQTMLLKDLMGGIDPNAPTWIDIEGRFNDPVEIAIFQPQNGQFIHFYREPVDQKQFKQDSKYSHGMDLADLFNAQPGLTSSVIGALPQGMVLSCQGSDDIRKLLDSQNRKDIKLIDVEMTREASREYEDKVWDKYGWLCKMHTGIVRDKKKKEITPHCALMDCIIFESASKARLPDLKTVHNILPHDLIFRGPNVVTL

Take `c1ccc2c3c([nH]c2c1)C1(CCCCC1)NCC3`: the Potency result in assay [1], in assay [2], in assay [3] and in assay [4] was “inactive” throughout.

Consider `COc1cc2c(cc1OC)C1Cc3ccc(OC)c(OC)c3C[N+]1([O-])CC2` (stereo unspecified), for which the Potency result in assay [1], in assay [2], in assay [3] and in assay [4] was “inactive” in each case.

As for `CC(C)CC(=O)OC(C)(C)[C@@H]1Cc2c(ccc3ccc(=O)oc23)O1`, the Potency entry in assay [1], in assay [2], in assay [3] and in assay [4] was “inactive” in each case.

Consider `CC(C)CCC[C@@H](C)[C@@H]1CC[C@H]2C3=CC=C4CC(O)CC[C@]4(C)[C@H]3CC[C@@]21C` (stereo partly specified), for which the Potency entry in assay [1], in assay [2], in assay [3] and in assay [4] was “inactive” in each case.

For the compound `COc1cc(/C=C/c2ccc(O)cc2)cc(OC)c1`, the Potency result in assay [1], in assay [2], in assay [3] and in assay [4] was “inactive” each time.

With `CCC(C)(C)O`, the Potency entry in assay [1], in assay [2], in assay [3] and in assay [4] was “inactive” in each case.

`C/C1=C\[C@@H](O)C(C(C)C)C(OC(=O)c2ccc(O)cc2)C/C(C)=C/CC1` (stereo partly specified): the Potency entry in assay [1], in assay [2], in assay [3] and in assay [4] was “inactive” each time.

Regarding `O=c1ccc2cc3ccoc3c(O)c2o1`, the Potency entry in assay [1], in assay [2], in assay [3] and in assay [4] was “inactive” each time.

As to `O=C(O)C=Cc1ccc(Cn2ccnc2)cc1`, the Potency entry in assay [1], in assay [2], in assay [3] and in assay [4] was “inactive” in each case.

With `COc1cccc2c(=O)c3ccoc3n(C)c12`, the Potency result in assay [1], in assay [2], in assay [3] and in assay [4] was “inactive” throughout.

For `CC1(C)C2CC[C@]3(C)C(CC=C4[C@@H]5C[C@@](C)(CO)[C@@H]6C[C@@]5(CC[C@]43C)C(=O)O6)[C@@]2(C)CC[C@@H]1O` (stereo partly specified), the Potency entry in assay [1], in assay [2], in assay [3] and in assay [4] was “inactive” each time.

Regarding `O=C(CCc1ccc(O)cc1)c1c(O)cc(O)cc1O[C@@H]1O[C@H](CO)[C@H](O)[C@H](O)[C@H]1O`, the Potency entry in assay [1], in assay [2], in assay [3] and in assay [4] was “inactive” throughout.

In the case of `Nc1nc(N)c2[nH]cnc2n1`, the Potency result in assay [1], in assay [2], in assay [3] and in assay [4] was “inactive” in each case.

For `CNc1nc(-c2ccc3c(N)n[nH]c3c2)cc(N2C[C@@H](C(=O)NC3CCCCC3)CC[C@@H]2C)n1`, the Potency entry in assay [1] and in assay [4] was “inactive” in each case. Further, the Potency in assay [2] was 24.3 µM (active); in assay [3], 38.5 µM (active).

Consider `COc1cc(C)c(C(=O)Oc2cc(C)c(C(=O)O)c(O)c2C)c(O)c1C(=O)O`, for which the Potency result in assay [1], in assay [2], in assay [3] and in assay [4] was “inactive” throughout.

Take `C=C1C2C[C@H](O)C(C)(C)[C@@]2(O)[C@H](O)C[C@]23C[C@@](C)(O)[C@H](CC[C@H]12)[C@H]3OC(C)=O` (stereo partly specified): the Potency entry in assay [1], in assay [2], in assay [3] and in assay [4] was “inactive” in each case.

In the case of `COc1ccc2c(c1)OC[C@H]1c3cc4c(cc3O[C@@H]21)OCO4`, the Potency entry in assay [1], in assay [2], in assay [3] and in assay [4] was “inactive” in each case.

Regarding `Cc1cc2c(c(CO)c1CCO)C(=O)[C@@H](C)[C@@H]2O`, the Potency entry in assay [1], in assay [2], in assay [3] and in assay [4] was “inactive” each time.

`COc1cc(C)ccc1C(C)C`: the Potency result in assay [1], in assay [2], in assay [3] and in assay [4] was “inactive” each time.

For `Cc1cc(O)cc(O[C@H]2OC(CO)[C@H](O)[C@@H](O)[C@H]2O)c1` (stereo partly specified), the Potency entry in assay [1], in assay [2], in assay [3] and in assay [4] was “inactive” in each case.

For the compound `C[C@H](c1ccc(F)cc1CCCC(=O)O)N(c1cc(F)ccc1F)S(=O)(=O)c1ccc(Cl)cc1`, the Potency result in assay [1], in assay [2], in assay [3] and in assay [4] was “inactive” throughout.

As for `C=CC(C)(CCC=C(C)C)OC(=O)C(C)C` (stereo unspecified), the Potency entry in assay [1], in assay [2], in assay [3] and in assay [4] was “inactive” throughout.

With `O=C(O)CCCCCCCCCC(=O)O`, the Potency entry in assay [1], in assay [2], in assay [3] and in assay [4] was “inactive” throughout.

On to `CC(=O)Nc1nc(C)c(-c2ccc(Cl)c(S(=O)(=O)NCCO)c2)s1`, for which the Potency in assay [1] is 2.43 µM (active); in assay [2] it was 1.37 µM (active); in assay [3] it was 0.685 µM (active); in assay [4], 0.544 µM (active).

On to `COc1cc(O)c(C(C)=O)c2c1C=CC(C)(C)O2`, for which the Potency result in assay [1], in assay [2], in assay [3] and in assay [4] was “inactive” throughout.

Consider `CC(C)=CCc1c(-c2ccc(O)cc2O)oc2cc3c(c(O)c2c1=O)C=CC(C)(C)O3`, for which the Potency entry in assay [1], in assay [2], in assay [3] and in assay [4] was “inactive” each time.

Regarding `CO[C@H]1C=CO[C@@]2(C)Oc3c(C)c(O)c4c(O)c(c(C=NN5CCN(C)CC5)c(O)c4c3C2=O)NC(=O)C(C)=CC=C[C@H](C)[C@H](O)[C@@H](C)[C@@H](O)[C@@H](C)[C@H](OC(C)=O)[C@H]1C`, the Potency entry in assay [1], in assay [2], in assay [3] and in assay [4] was “inactive” in each case.

For the compound `C[C@]12C=CC(=O)C=C1CC[C@@H]1[C@@H]2[C@@H](O)C[C@@]2(C)[C@@H]1CC[C@]2(O)C(=O)CO`, the Potency entry in assay [1], in assay [2], in assay [3] and in assay [4] was “inactive” each time.

In the case of `Cn1c(=O)c2nncnc2n(C)c1=O`, the Potency result in assay [1], in assay [2], in assay [3] and in assay [4] was “inactive” in each case.

Values taken from PubChem BioAssay (NCATS).
